Assay results: PubChem BioAssay (Tox21)
Inconclusive results are not listed. A call without a number means that no potency is given here. A number with no mark means an inactive call. The source made the active and inactive calls. Unless noted, calls follow the shape of the dose curve; as a rule, active = well fitted curve in the direction sought with a large enough effect in the repeat runs; inconclusive = weak or mixed curves; inactive = no such curve, though single readings can be large; an effect the other way counts as inactive or inconclusive.

Columns and labels:
[1] = qHTS assay to identify small molecule agonists of the peroxisome proliferator-activated receptor delta (PPARd) signaling pathway - cell viability counter screen (AID 743211); also: nearly all actives have a fitted effect of over 55% in size; also: potency is read from the fitted curve at half-maximal effect
Procedure, shortened: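 Luminescent ATP viability assay (CellTiter-Glo, 30 min RT) in UAS-bla HEK293H cells carrying the PPAR delta reporter construct, 3000 cells/well, after a 17 h compound treatment at 37 C.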

[2] = biological target: Peroxisome proliferator-activated receptor delta (Homo sapiens) (UniProt Q03181); assay: qHTS assay to identify small molecule agonists of the peroxisome proliferator-activated receptor delta (PPARd) signaling pathway (AID 743212; calls by dose curve)
Procedure, shortened: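 Read-out: beta-lactamase FRET fluorescence after 2 h room-temperature incubation with LiveBLAzer B/G substrate. Cells were HEK293H carrying a UAS-bla reporter for PPARd, treated at 37 C with DMSO-dissolved compounds.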

[3] = qHTS assay to identify small molecule antagonists of the peroxisome proliferator-activated receptor delta (PPARd) signaling pathway - cell viability counter screen (AID 743213); also: nearly all actives have a fitted effect of over 50% in size; also: potency is read from the fitted curve at half-maximal effect
Procedure, shortened: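 In this counter screen, HEK293H cells carrying a UAS-beta-lactamase reporter are co-treated with test compounds and 300 nM L165041 (final) for 17 h at 37 C; cell viability is quantified by CellTiter-Glo luminescence.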

[4] = qHTS assay to identify small molecule agonists of the farnesoid-X-receptor (FXR) signaling pathway - cell viability counter screen (AID 743218); also: nearly all actives have a fitted effect of over 45% in size; also: potency is read from the fitted curve at half-maximal effect
Procedure, shortened: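 Quantitative HTS counter screen measuring ATP-based viability via CellTiter-Glo luminescence in HEK 293T cells carrying a UAS-driven beta-lactamase reporter, after 16 h compound exposure at 37 C.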

[5] = biological target: Vitamin D3 receptor (Homo sapiens) (UniProt P11473); assay: qHTS assay to identify small molecule antagonists of the vitamin D receptor (VDR) signaling pathway (AID 743223; active = well fitted inhibition curve with a large enough effect in the signal ratio in the repeat runs, not every such curve was filed as active; the % refers to the signal ratio)
Procedure, shortened: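 Agonist 1alpha,25-dihydroxyvitamin D3 (3 nM in well) was added with each compound to VDR-bla cells preincubated 4 h. Cells stood 16 h at 37C, then FRET substrate 2 h at room temperature; fluorescence intensity recorded.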

[6] = qHTS assay to identify small molecule antagonists of the farnesoid-X-receptor (FXR) signaling pathway - cell viability counter screen (AID 743221; active = well fitted cell-killing curve with a large enough effect in the repeat runs, not every such curve was filed as active; also: nearly all actives have a fitted effect of over 50% in size)
Procedure, shortened: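 In GeneBLAzer FXR-UAS-bla HEK 293T cells stimulated with 50 uM chenodeoxycholic acid (final), compounds acted for 16 h at 37 C. Viability was assessed afterwards by CellTiter-Glo luminescence.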

[7] = biological target: Vitamin D3 receptor (Homo sapiens) (UniProt P11473); assay: qHTS assay to identify small molecule agonists of the vitamin D receptor (VDR) signaling pathway (AID 743222; calls by dose curve)
Procedure, shortened: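 Tox21 cell reporter format: VDR-bla line, 16 h compound exposure in 5% CO2 at 37C, then fluorescence intensity after 2 h with LiveBLAzer B/G FRET substrate.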

[8] = biological target: Bile acid receptor (Homo sapiens) (UniProt Q96RI1); assay: qHTS assay to identify small molecule antagonists of the farnesoid-X-receptor (FXR) signaling pathway (AID 743217; active = well fitted inhibition curve with a large enough effect in the signal ratio in the repeat runs, not every such curve was filed as active; the % refers to the signal ratio)
Procedure, shortened: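 Test compounds are pin-transferred onto FXR-bla HEK 293T cells, then chenodeoxycholic acid is added at 50 uM final. After 16 h at 37 °C, LiveBLAzer B/G substrate is applied for 2 h at room temperature and fluorescence read.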

[9] = biological target: Bile acid receptor (Homo sapiens) (UniProt Q96RI1); assay: qHTS assay to identify small molecule agonists of the farnesoid-X-receptor (FXR) signaling pathway (AID 743220; active = well fitted activation curve with a large enough effect in the signal ratio in the repeat runs, not every such curve was filed as active; the % refers to the signal ratio)
Procedure, shortened: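 FXR-UAS-bla HEK 293T cells carrying a UAS-driven beta-lactamase reporter were plated for 5 h at 37C/5% CO2, then exposed to DMSO-dissolved Tox21 10K compounds for 16 h at 37C. A LiveBLAzer B/G FRET substrate was loaded for 2 h at room temperature before fluorescence reading.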

[10] = biological target: Peroxisome proliferator-activated receptor delta (Homo sapiens) (UniProt Q03181); assay: qHTS assay to identify small molecule antagonists of the peroxisome proliferator-activated receptor delta (PPARd) signaling pathway (AID 743215; active = well fitted inhibition curve with a large enough effect in the signal ratio in the repeat runs, not every such curve was filed as active; the % refers to the signal ratio;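 also: cells stimulated with agonist L165041 at 300 nM final during compound exposure; series mostly up to about 62 µM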)
Procedure, shortened: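 Here, a reporter line (HEK293H, beta-lactamase under a UAS) measures PPARd signaling. Compounds are tested against agonist L165041 at 300 nM final concentration over 17 h at 37 C, with fluorescence read after substrate.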

Chain of Bile acid receptor (Homo sapiens) (Q96RI1 whole entry, looked up): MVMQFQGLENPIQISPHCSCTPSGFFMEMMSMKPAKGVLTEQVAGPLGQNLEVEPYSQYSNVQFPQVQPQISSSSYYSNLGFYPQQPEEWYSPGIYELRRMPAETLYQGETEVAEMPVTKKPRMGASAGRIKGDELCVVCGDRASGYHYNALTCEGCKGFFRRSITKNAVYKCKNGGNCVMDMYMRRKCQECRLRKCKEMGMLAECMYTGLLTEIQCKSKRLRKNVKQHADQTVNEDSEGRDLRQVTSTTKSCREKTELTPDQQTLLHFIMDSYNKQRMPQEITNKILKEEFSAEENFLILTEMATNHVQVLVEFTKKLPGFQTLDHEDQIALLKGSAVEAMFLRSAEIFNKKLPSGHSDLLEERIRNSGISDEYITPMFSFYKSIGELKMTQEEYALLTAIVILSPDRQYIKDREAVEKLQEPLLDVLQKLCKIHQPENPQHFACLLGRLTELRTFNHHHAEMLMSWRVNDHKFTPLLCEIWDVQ
Chain of Peroxisome proliferator-activated receptor delta (Homo sapiens) (Q03181 whole entry, looked up): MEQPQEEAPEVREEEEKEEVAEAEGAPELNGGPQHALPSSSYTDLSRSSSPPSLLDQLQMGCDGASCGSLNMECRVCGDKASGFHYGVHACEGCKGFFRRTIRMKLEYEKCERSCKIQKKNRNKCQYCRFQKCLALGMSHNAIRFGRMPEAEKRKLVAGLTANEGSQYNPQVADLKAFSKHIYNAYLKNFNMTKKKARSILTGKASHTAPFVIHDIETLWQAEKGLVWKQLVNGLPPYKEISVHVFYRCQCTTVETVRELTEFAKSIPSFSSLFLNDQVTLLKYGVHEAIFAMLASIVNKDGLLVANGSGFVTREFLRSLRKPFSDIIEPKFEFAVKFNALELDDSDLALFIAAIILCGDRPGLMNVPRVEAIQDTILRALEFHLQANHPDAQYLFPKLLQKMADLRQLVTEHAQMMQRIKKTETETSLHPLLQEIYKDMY
Chain of Vitamin D3 receptor (Homo sapiens) (P11473 whole entry, looked up): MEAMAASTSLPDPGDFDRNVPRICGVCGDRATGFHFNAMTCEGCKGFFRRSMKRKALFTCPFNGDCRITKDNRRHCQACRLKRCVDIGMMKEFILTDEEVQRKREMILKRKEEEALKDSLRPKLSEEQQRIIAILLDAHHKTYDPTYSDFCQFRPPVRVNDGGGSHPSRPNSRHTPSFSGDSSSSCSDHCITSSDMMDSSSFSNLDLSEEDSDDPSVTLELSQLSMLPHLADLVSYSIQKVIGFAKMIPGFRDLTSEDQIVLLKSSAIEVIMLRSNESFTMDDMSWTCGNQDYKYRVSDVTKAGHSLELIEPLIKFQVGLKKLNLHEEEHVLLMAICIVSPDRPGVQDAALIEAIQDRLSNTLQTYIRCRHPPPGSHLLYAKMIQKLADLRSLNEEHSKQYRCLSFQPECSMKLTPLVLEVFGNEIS

| Structure (SMILES) | Potency [1] | outcome [2] | Potency [3] | Potency [4] | Potency [5] | Potency [6] | outcome [7] | outcome [8] | outcome [9] | outcome [10] |
| --- | --- | --- | --- | --- | --- | --- | --- | --- | --- | --- |
| COCCOCCOCCOCCOC | inactive | inactive | inactive | inactive | inactive | – | – | – | – | – |
| c1ccc(CNCc2ccccc2)cc1 | inactive | inactive | – | inactive | inactive | inactive | inactive | – | – | – |
| CCCCCCCCC(CO)CCCCCC (stereo not given) | inactive | – | inactive | inactive | inactive | inactive | inactive | inactive | inactive | – |
| Cc1cc(O)ccc1N | inactive | inactive | – | inactive | – | – | – | inactive | – | inactive |
| Cn1c(NCCN(CCO)CCCc2ccc([N+](=O)[O-])cc2)cc(=O)n(C)c1=O | inactive | inactive | – | inactive | inactive | inactive | – | – | – | – |
| Cc1ccc(C)o1 | inactive | – | inactive | inactive | inactive | inactive | inactive | inactive | inactive | inactive |
| CCCCCCCCCC=O | inactive | – | inactive | inactive | inactive | – | inactive | – | – | – |
| CCCCCCc1ccc(N)cc1 | inactive | – | inactive | – | inactive | – | inactive | inactive | – | – |
| NC(N)=NN=C(/C=C/c1ccc([N+](=O)[O-])o1)/C=C/c1ccc([N+](=O)[O-])o1 | 9.44 µM (active) | – | 9.44 µM (active) | 10.6 µM (active) | – | – | – | – | – | – |
| CC(C)(C)C(=O)OCOP(=O)(COCCn1cnc2c(N)ncnc21)OCOC(=O)C(C)(C)C | inactive | – | inactive | inactive | – | inactive | – | – | – | – |
| CCCCOC(=O)/C=C\C(=O)OCCCC | inactive | – | inactive | inactive | inactive | inactive | inactive | – | inactive | – |
| ClC(Cl)(Cl)c1ccc(C(Cl)(Cl)Cl)cc1 | inactive | – | inactive | inactive | inactive | inactive | inactive | – | – | – |
| COC(Cc1ccccc1)OC | inactive | – | inactive | inactive | inactive | inactive | inactive | – | – | – |
| O=C(O)Cn1c(C(=O)Nc2nc(-c3ccccc3Cl)cs2)cc2ccccc21 | inactive | – | inactive | inactive | inactive | inactive | – | inactive | inactive | – |
| Oc1ccc2c(c1)OCO2 | inactive | – | inactive | inactive | – | inactive | inactive | – | – | – |
| O=C(O)c1cccc(N(Cc2cccnc2)c2ccc(OC(F)F)c(OC(F)F)c2)c1 | inactive | – | inactive | inactive | – | inactive | – | – | – | – |
| C[Si](C)O[Si](C)(C)O[Si](C)(C)O[Si](C)C | inactive | – | inactive | inactive | inactive | inactive | inactive | – | – | – |

| Structure (SMILES) | Potency [1] | outcome [2] | Potency [3] | Potency [4] | Potency [5] | Potency [6] | outcome [7] | outcome [8] | outcome [9] | outcome [10] |
| --- | --- | --- | --- | --- | --- | --- | --- | --- | --- | --- |
| NCCCOCCOCCOCCCN | inactive | – | inactive | inactive | – | inactive | inactive | – | – | – |
| O=C(c1ccccc1)c1ccc2n1CCC2C(=O)O (stereo not given) | inactive | – | inactive | inactive | – | inactive | – | – | – | – |
| COc1ccccc1OC(=O)Oc1ccccc1OC | inactive | – | inactive | inactive | inactive | – | inactive | – | – | – |
| O=C(Nc1ccccc1)OCC(CN1CCCCC1)OC(=O)Nc1ccccc1 (stereo not given) | 26.6 µM (active) | – | 26.6 µM (active) | – | – | inactive | inactive | – | inactive | – |
| CC/C(=C\C(=N/O)C(N)=O)C(C)[N+](=O)[O-] (stereo not given) | inactive | – | inactive | inactive | – | inactive | inactive | – | – | – |
| Cc1cccc(C(C)(C)C)c1O | inactive | – | inactive | inactive | inactive | inactive | inactive | – | – | – |
| Cc1cc(CC(=O)O)c(C)n1-c1ccc(Cl)cc1 | inactive | – | inactive | inactive | inactive | – | inactive | inactive | inactive | – |
| CN(C(=O)CCCOc1ccc2[nH]c(=O)ccc2c1)C1CCCCC1 | inactive | – | inactive | inactive | – | – | inactive | inactive | inactive | – |
| CC(CN)CCCN (stereo not given) | inactive | – | inactive | inactive | – | inactive | – | – | – | – |
| CC[C@H](C)[C@H](N)C(=O)O | inactive | – | inactive | inactive | inactive | inactive | inactive | – | – | – |
| CC(C(=O)O)c1ccc(-c2ccccc2)c(F)c1 (stereo not given) | inactive | – | inactive | inactive | inactive | – | inactive | – | – | – |
| O=S1(=O)N=C(O)c2ccccc21 | inactive | – | inactive | inactive | – | – | – | – | – | – |
| O=C1CCCCCO1 | inactive | – | inactive | inactive | inactive | inactive | inactive | – | – | – |
| SC1CCCC1 | inactive | – | inactive | inactive | – | inactive | – | – | – | – |
| NC1CCN(c2nc3c(cc2F)c(=O)c(C(=O)O)cn3-c2ccc(F)cc2F)C1 (stereo not given) | inactive | – | inactive | inactive | – | inactive | – | – | – | – |
| NCc1ccccc1 | inactive | – | inactive | inactive | inactive | – | inactive | – | – | – |
| CCCCCCCCN(C)C | inactive | – | inactive | inactive | – | – | inactive | – | – | – |
